This is an account of results in PubChem BioAssay AID434958 (Southern Research Specialized Biocontainment Screening …, 2010).

Structures are written as SMILES. Hit rate of the full screen: of about 1,200 compounds, about 400 (33%) were called active. No rule for the calls is given here. These entries were drawn from the full list. Results with a measured potency or affinity are listed apart.

This test can be described thus: mammalian cell cytotoxicity, dose response, cytotoxicity control (AID 434958).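 Also: cells exposed to compound for 72 hours before readout.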 Particulars: cytotoxicity counter-screen; series mostly up to 40 µM.
On to `S=C(Nc1ccccc1)Nc1ccc(Cl)cn1`, for which the result was inactive.
For `c1ccc(CSc2nnc(-c3ccco3)o2)cc1` the value was “inactive”; for `O=C(Cn1c(=O)n(CCCC(=O)NC2CCCC2)c(=O)c2ccccc21)NCCC1=CCCCC1`, “inactive”.
In the case of `COc1cc(/C=C/c2ccc3cccc([N+](=O)[O-])c3n2)ccc1OCC(=O)O` it was “inactive”.
In the case of `CCOc1ccc(NC(=O)/C(C#N)=C/c2cn(CC(=O)O)c3ccccc23)cc1` it was “inactive”.
Consider `CC(C)(C)c1nc2scc(-c3cccs3)c2c(=O)o1`, for which the outcome was inactive.
On to `O=C(CSc1nnc(-c2cnccn2)n1Cc1ccco1)Nc1ccc(Br)cc1`, for which the compound was classed as inactive.
In the case of `CN(NC(=O)c1c(Cl)cccc1Cl)c1cccc(Cl)n1` it was “inactive”; in that of `Cc1onc(-c2ccccc2Cl)c1C(=O)NCc1ccc2c(c1)cc(C)n2C`, “inactive”.
For `c1ccc(OCc2nnc(-c3ccccc3)o2)cc1` the value was “inactive”.
For `CC1(C)CCN2CCC(C)(C)c3c(O)ccc1c32` the value was “inactive”.
As for `CCN(CC)C(=O)Cn1cc(C(=O)C(=O)N2CCN(c3ccccc3)CC2)c2ccccc21`, the compound was called inactive.
In the case of `C#C[C@]1(O)CC[C@H]2[C@@H]3CCC4=C(CCC(=O)C4)[C@H]3CC[C@@]21C` it was “inactive”.
For `Cc1ccc(SCc2c(-c3ccccc3)nn(C)c2Cl)cc1` the value was “inactive”; for `O=C(N/N=C/c1c(O)n(Cc2ccc(F)cc2)c(=S)[nH]c1=O)c1ccncc1`, “inactive”; for `COC(=O)Cn1nc(-c2ccccc2)c2ccccc21`, “inactive”.
In the case of `COC(=O)c1c(C(=O)OC)c(C)n(Cc2ccco2)c1C` it was “inactive”.
For the compound `CCOc1cc(CNCCN(C)C)c(Cl)cc1OCC(=O)NCCc1ccccc1`, the call was inactive.
In the case of `CCc1ccc(NC(=O)c2c(Cl)nc(C)c(Cl)c2C)cc1` it was “inactive”; in that of `COc1ccc(/C=N\NC(=O)c2sc(N)nc2C)cc1OC`, “inactive”; in that of `CCN(CC)C(=O)C1CCCN(c2ccc([N+](=O)[O-])cc2/C=N/NC(=O)c2cccc(O)c2)C1` (centres undefined), “inactive”.
As to `Cc1nn(-c2ccccc2)cc1/C=N/NC(N)=S`, the outcome was inactive.
For `Cc1cc(=O)[nH]c(N/N=C/c2c(O)n(-c3ccccc3)c(=O)c3ccccc23)n1` the value was “inactive”; for `O=C(N/N=C/c1c(Cl)cccc1Cl)c1cccc(F)c1`, “inactive”; for `Cc1ccccc1/C=N\NC(=O)c1csnn1`, “inactive”.
In the case of `CCc1ccc(NC(=S)Nc2ccc3[nH]c(=O)[nH]c3c2)cc1` it was “inactive”; in that of `COc1ccc([N+](=O)[O-])cc1NC(=O)c1ccc(Br)s1`, “inactive”.
For `CCOC(=O)c1c(NC(=O)COC(=O)c2ncc(Cl)c(Cl)c2Cl)sc(C(=O)N(C)C)c1C` the value was “inactive”; for `COc1cc(OC)c2ccc(=O)oc2c1C(CC(=O)N1CCN(c2ccccc2)CC1)c1ccc2c(c1)OCO2` (centres undefined), “inactive”; for `CCC(C(=O)Nc1ccccc1N1CCCC1)c1ccccc1` (centres undefined), “inactive”.
Take `CCOCC(=O)N1CCN(c2ccc(F)cc2)CC1`: the call was inactive.
In the case of `O=C(c1cccc(Cl)c1)N1CCN(Cc2ccccc2F)CC1` it was “inactive”.
For `Cc1ccc(CNC(=O)c2ccccc2NC(=O)CSc2nnnn2C)cc1` the value was “inactive”.
For `Cc1ccc(C)c(NC(=O)COC(=O)c2ccc(S(=O)(=O)N3CCCCC3)cc2)c1` the value was “inactive”.
As to `O=c1[nH]c(C2CCN(S(=O)(=O)c3ccc(S(=O)(=O)NC4CC4)cc3)CC2)nc2c1nnn2Cc1ccc(F)cc1`, the outcome was inactive.
For `COc1cccc(-c2nnn(CC(=O)Nc3cc(OC)c(NC(=O)c4ccco4)cc3OC)n2)c1` the value was “inactive”.
In the case of `COCCCn1c(=O)/c(=C\c2ccccc2OC(C)C)s/c1=C(/C#N)C(=O)Nc1ccc(C(=O)O)cc1` it was “inactive”; in that of `O=C1c2ccccc2N2C(=O)c3ccccc3C2N1O` (centres undefined), “inactive”.
For `CSc1ccccc1NC(=O)c1c(Br)cnn1C` the value was “inactive”; for `C(=N\n1cnnc1)/c1ccc(-c2ccccc2)cc1`, “inactive”; for `CCc1ccc(N2C(=O)c3sc4nnc(-c5ccccc5)c(=O)n4c3C2=O)cc1`, “inactive”.
`Cn1c(/C=C/c2ccc(Cl)cc2)nc2ccccc2c1=O`: the outcome was inactive.
In the case of `CCOc1ccc2c(c1)c(C(C)=O)c(C)n2-c1ccccc1`, the call was inactive.
For `CCOC(=O)c1sc(NC(=O)CN2CCN(c3ccc(OC)cc3)CC2)nc1C` the value was “inactive”; for `O=c1cc(C(F)(F)F)c2sc(N3CCCCC3)nc2[nH]1`, “inactive”.
For `COc1ccc(NC(=O)CCC2CCCC2)cc1OC` the value was “inactive”.
In the case of `CCN(CC)C(=O)COc1ccc(-c2nnc(Nc3ccc(OC)c(C(=O)NC)c3)c3ccccc23)cc1` it was “inactive”; in that of `CCCc1cc(C(=O)Nc2ccc(C(C)=O)cc2)no1`, “inactive”; in that of `O=C1c2cccc3c(N4CCCCC4)ccc(c23)C(=O)N1c1ccccn1`, “inactive”.
Regarding `COC(=O)c1ccc(-c2cc(C(=O)O)c3cc4c(cc3n2)OCCO4)cc1`, the outcome was inactive.
For `C/C(=N\NC(=O)c1ccncc1)c1c(O)n(-c2ccccc2)c(=O)[nH]c1=O` the value was “inactive”; for `O=C(NN=C(Cc1ccccc1)Cc1ccccc1)c1ccccc1F`, “inactive”.
In the case of `C/C(=N/NC(=O)c1ccccn1)c1ccncc1` it was “inactive”.
Take `C/C(=N\NC(=O)c1csc2ccccc12)c1ccc(O)cc1`: the call was inactive.
For `S=C(Nc1ccccc1Cl)N1CCCC(c2ccccc2)=N1` the value was “inactive”.
In the case of `CCN(CC)c1ccc(C=N/C(C#N)=C(\N)C#N)cc1` it was “inactive”.
For `COc1nc(-c2ccccc2)ccc1-c1noc(-c2cccnc2)n1` the value was “inactive”.
Regarding `CCn1nc(C)c([N+](=O)[O-])c1C(=O)NNC(=O)c1ccccc1Cl`, the compound was called inactive.
For `COc1cccc(-c2ccc(-c3noc(-c4ccccc4F)n3)c(OC)n2)c1` the value was “inactive”.
For `Cc1cc(Br)cc2c(C(=O)NCC3CCCO3)cc(-c3ccccc3)nc12` (centres undefined) the value was “inactive”; for `CCCn1c2ccccc2c2nnc(SCC(=O)OCC)nc21`, “inactive”.
In the case of `CC(C)(C)c1cc(Cc2ccccc2)[nH]n1` it was “inactive”; in that of `COc1ccc([N+](=O)[O-])cc1NS(=O)(=O)c1ccc(Cl)c(C(=O)Nc2sc3c(c2C#N)CCCCC3)c1`, “inactive”.
As for `CCCC(=O)Nc1nc(-c2ccccc2)ns1`, the call was inactive.
In the case of `Cc1ccc(C)c(S(=O)(=O)N2CCN(CC(=O)NC(C)c3ccccc3)CC2)c1` (centres undefined) it was “inactive”.
In the case of `O=c1oc(-c2ccccc2F)nc2scc(-c3ccccc3)c12` it was “inactive”; in that of `Cc1ccc(C2=NN(C(=O)CN3C(=O)c4ccccc4S3(=O)=O)C(c3ccco3)C2)cc1` (centres undefined), “inactive”; in that of `COCCOC(=O)c1c(C)oc2ccc(OCc3cc(C(=O)OC)oc3C)cc12`, “inactive”.
Regarding `Cc1sc2nc(C(C)Nc3ccccc3N3CCOCC3)[nH]c(=O)c2c1C` (centres undefined), the compound was called inactive.
